# Measured values taken from the supplement of paper PMC7411054.
# Structures can show the parent of a compound that is named as a salt.
# Legend:
# Conditions in all cases: treatment time: 24 h
# [1] = system: A549-ACTB-RAB5A; test: lowest phenotypically active concentration; higher = less potent
# Method in brief: (§1)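 Each of fifteen gene-edited A549, HepG2 and WPMY1 reporter lines, marked with BFP for segmentation and GFP and RFP/FusionRed, was treated in four wells at 0.3, 1, 3 or 9 µM for 24 h prior to live imaging. Normalisation of per-well live-cell features used solvent control wells. Deviation needed ≥3 of 4 wells beyond the 95th percentile of control Euclidean distances, and reproducibility needed a median replicate Pearson correlation above the 95th percentile of non-replicates. Both were required for phenotypic activity.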
# [2] = system: A549-GM130-SQSTM1; test: as above
# Method in brief: as §1
# [3] = system: A549-TUBA1B-RELA; test: as above
# Method in brief: as §1
# [4] = system: HepG2-ACTB-RAB5A; test: as above
# Method in brief: as §1
# [5] = system: WPMY1-GM130-SQSTM1; test: as above
# Method in brief: as §1
# [6] = system: A549-ACTB-RAB5A; test: phenotypically active (imaging signature differs from DMSO and reproducible) at any of 0.3-9 uM (binary (1 = active, 0 = inactive)); higher = active
# Method in brief: as §1
# [7] = system: A549-CANX-COX4; test: as above
# Method in brief: as §1
# [8] = system: A549-GM130-SQSTM1; test: as above
# Method in brief: as §1
# [9] = system: A549-TP53BP1-CLTA; test: as above
# Method in brief: as §1
# [10] = system: A549-TUBA1B-RELA; test: as above
# Method in brief: as §1
# [11] = system: HepG2-ACTB-RAB5A; test: as above
# Method in brief: as §1
# [12] = system: HepG2-CANX-COX4; test: as above
# Method in brief: as §1
# [13] = system: HepG2-GM130-SQSTM1; test: as above
# Method in brief: as §1
# [14] = system: HepG2-TP53BP1-CLTA; test: as above
# Method in brief: as §1
# [15] = system: HepG2-TUBA1B-RELA; test: as above
# Method in brief: as §1
# [16] = system: WPMY1-ACTB-RAB5A; test: as above
# Method in brief: as §1
# [17] = system: WPMY1-CANX-COX4; test: as above
# Method in brief: as §1
# [18] = system: WPMY1-GM130-SQSTM1; test: as above
# Method in brief: as §1
# [19] = system: WPMY1-TP53BP1-CLTA; test: as above
# Method in brief: as §1
# [20] = system: WPMY1-TUBA1B-RELA; test: as above
# Method in brief: as §1
Structure (SMILES),lowest phenotypically active concentration [1],lowest phenotypically active concentration [2],lowest phenotypically active concentration [3],lowest phenotypically active concentration [4],lowest phenotypically active concentration [5],phenotypically active [6],phenotypically active [7],phenotypically active [8],phenotypically active [9],phenotypically active [10],phenotypically active [11],phenotypically active [12],phenotypically active [13],phenotypically active [14],phenotypically active [15],phenotypically active [16],phenotypically active [17],phenotypically active [18],phenotypically active [19],phenotypically active [20]
CCSc1ccc2c(c1)N(CCCN1CCN(C)CC1)c1ccccc1S2 [thiethylperazine],3 µM,3 µM,3 µM,9 µM,9 µM,1 (active),0 (inactive),1 (active),0 (inactive),1 (active),1 (active),0 (inactive),1 (active),0 (inactive),1 (active),1 (active),1 (active),1 (active),1 (active),1 (active)
O=C(Nc1nc2cc(C(F)(F)F)cc(NC3CC3)n2n1)c1cccnc1,3 µM,3 µM,9 µM,–,–,1 (active),0 (inactive),1 (active),0 (inactive),1 (active),0 (inactive),1 (active),0 (inactive),1 (active),1 (active),1 (active),1 (active),0 (inactive),1 (active),0 (inactive)
CN1CCC(CN2c3ccccc3Sc3ccccc32)C1 (configuration not stated) [methdilazine],9 µM,3 µM,3 µM,9 µM,3 µM,1 (active),0 (inactive),1 (active),0 (inactive),1 (active),1 (active),0 (inactive),1 (active),1 (active),1 (active),1 (active),1 (active),1 (active),1 (active),1 (active)
O=C([C@@H](Cc1cccc(C(F)(F)F)c1)NS(=O)(=O)c1cc(F)c2c(c1)CCNC2)N1CCCC1 [(R)-PFI 2 hydrochloride],9 µM,9 µM,9 µM,–,–,1 (active),0 (inactive),1 (active),0 (inactive),1 (active),0 (inactive),0 (inactive),0 (inactive),0 (inactive),0 (inactive),0 (inactive),0 (inactive),0 (inactive),0 (inactive),0 (inactive)
O[C@H](CNC[C@H](O)[C@@H]1CCc2cc(F)ccc2O1)[C@@H]1CCc2cc(F)ccc2O1 [nebivolol],3 µM,3 µM,3 µM,3 µM,9 µM,1 (active),0 (inactive),1 (active),0 (inactive),1 (active),1 (active),0 (inactive),0 (inactive),1 (active),1 (active),1 (active),1 (active),1 (active),1 (active),1 (active)
CCCc1cc(C)n(C)c(=O)c1CN(C)C(=O)c1cc(-c2ccc(N3CCN(C(C)C)CC3)nc2)cc2c1cnn2C(C)C,3 µM,3 µM,3 µM,9 µM,3 µM,1 (active),0 (inactive),1 (active),0 (inactive),1 (active),1 (active),0 (inactive),1 (active),1 (active),0 (inactive),1 (active),1 (active),1 (active),1 (active),1 (active)
CC(CN(C)C)CN1c2ccccc2CCc2ccccc21 (configuration not stated) [trimipramine],9 µM,9 µM,9 µM,9 µM,9 µM,1 (active),0 (inactive),1 (active),0 (inactive),1 (active),1 (active),0 (inactive),0 (inactive),0 (inactive),1 (active),1 (active),1 (active),1 (active),0 (inactive),0 (inactive)
Fc1ccc([C@@H]2CCNC[C@H]2COc2ccc3c(c2)OCO3)cc1 [paroxetine],3 µM,3 µM,3 µM,9 µM,9 µM,1 (active),0 (inactive),1 (active),0 (inactive),1 (active),1 (active),0 (inactive),1 (active),1 (active),1 (active),1 (active),1 (active),1 (active),1 (active),1 (active)
Cc1cc2nc(NCCCO)n(CC(=O)c3cc(C(C)(C)C)c(O)c(C(C)(C)C)c3)c2cc1C,3 µM,3 µM,9 µM,9 µM,–,1 (active),0 (inactive),1 (active),0 (inactive),1 (active),1 (active),0 (inactive),0 (inactive),0 (inactive),1 (active),0 (inactive),0 (inactive),0 (inactive),0 (inactive),0 (inactive)
COCCCC/C(=N/OCCN)c1ccc(C(F)(F)F)cc1 [fluvoxamine],9 µM,9 µM,9 µM,–,–,1 (active),0 (inactive),1 (active),0 (inactive),1 (active),0 (inactive),0 (inactive),0 (inactive),1 (active),1 (active),1 (active),0 (inactive),0 (inactive),0 (inactive),0 (inactive)
CC1=C(/C=C/C(C)=C\C=C\C(C)=C\C(=O)O)C(C)(C)CCC1 [tretinoin],3 µM,3 µM,3 µM,1 µM,≤ 0.3 µM,1 (active),0 (inactive),1 (active),0 (inactive),1 (active),1 (active),1 (active),1 (active),0 (inactive),0 (inactive),1 (active),1 (active),1 (active),1 (active),1 (active)
CC(CN1c2ccccc2Sc2ccccc21)N(C)C (configuration not stated) [promethazine],9 µM,9 µM,9 µM,9 µM,9 µM,1 (active),0 (inactive),1 (active),0 (inactive),1 (active),1 (active),0 (inactive),1 (active),1 (active),1 (active),1 (active),0 (inactive),1 (active),1 (active),1 (active)
CN(C)CC(O)Cn1c2ccc(Br)cc2c2cc(Br)ccc21 (configuration not stated) [Wiskostatin],3 µM,1 µM,1 µM,3 µM,3 µM,1 (active),0 (inactive),1 (active),0 (inactive),1 (active),1 (active),1 (active),1 (active),1 (active),1 (active),1 (active),1 (active),1 (active),1 (active),1 (active)
Cc1cc(CS(=O)(=O)c2ccccc2)cc(OCc2ccc(CN3CCC[C@@H]3CO)cc2)c1 [PF 543 hydrochloride],9 µM,9 µM,9 µM,9 µM,–,1 (active),0 (inactive),1 (active),0 (inactive),1 (active),1 (active),0 (inactive),1 (active),1 (active),0 (inactive),1 (active),0 (inactive),0 (inactive),0 (inactive),0 (inactive)
CC[C@H](CO)Nc1nc(Nc2cccc(-c3ccccn3)c2)c2ncn(C(C)C)c2n1 [(R)-DRF053 dihydrochloride],9 µM,9 µM,–,9 µM,–,1 (active),0 (inactive),1 (active),0 (inactive),0 (inactive),1 (active),0 (inactive),1 (active),1 (active),1 (active),0 (inactive),1 (active),0 (inactive),0 (inactive),1 (active)
O=C(Nc1ccncc1)c1cc([N+](=O)[O-])ccc1Cl,3 µM,–,9 µM,9 µM,9 µM,1 (active),0 (inactive),0 (inactive),1 (active),1 (active),1 (active),1 (active),1 (active),1 (active),1 (active),0 (inactive),1 (active),1 (active),0 (inactive),1 (active)
Cc1ccc(NC(=O)c2cccc(C(C)(C)C#N)c2)cc1Nc1ccc2ncn(C)c(=O)c2c1,1 µM,–,9 µM,≤ 0.3 µM,3 µM,1 (active),0 (inactive),0 (inactive),1 (active),1 (active),1 (active),1 (active),1 (active),1 (active),1 (active),1 (active),1 (active),1 (active),1 (active),0 (inactive)
COc1cc(OC)c2c(=O)[nH]c(-c3cc(C)c(OCCO)c(C)c3)nc2c1 [apabetalone],9 µM,9 µM,–,9 µM,–,1 (active),0 (inactive),1 (active),0 (inactive),0 (inactive),1 (active),1 (active),1 (active),0 (inactive),0 (inactive),0 (inactive),0 (inactive),0 (inactive),1 (active),1 (active)
Nc1ccc(N=Nc2ccccc2)c(N)n1 [phenazopyridine],≤ 0.3 µM,1 µM,–,–,3 µM,1 (active),0 (inactive),1 (active),0 (inactive),0 (inactive),0 (inactive),0 (inactive),0 (inactive),0 (inactive),0 (inactive),0 (inactive),0 (inactive),1 (active),0 (inactive),0 (inactive)
Fc1ccccc1Nc1nc2nonc2nc1Nc1ccccc1F,9 µM,3 µM,9 µM,–,–,1 (active),0 (inactive),1 (active),0 (inactive),1 (active),0 (inactive),0 (inactive),0 (inactive),1 (active),1 (active),1 (active),1 (active),0 (inactive),0 (inactive),0 (inactive)
